# A selection: hits, their analogues and other compounds. The true share with any hit is near 9.2%.
# ELG1 genotoxic – qHTS screen for small molecules that induce genotoxicity in human embryonic kidney (HEK293T) cells expressing luciferase-tagged ELG1. HEK293T ELG1-luciferase reporter, luminescence, 16 h. AID 504466, 2011. Potency, µM (highest dose often 46 µM), actives largely listed as activators. 330,000 compounds, 1.3% hits; further: nearly all actives have a fitted effect of over 60% in size
#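 After overnight (16 hr) compound treatment at 37 °C, ELG1-luciferase HEK293T cells were lysed with ONE-Glo; luminescence quantified 30 min later at room temperature.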
# FLuc counter – qHTS profiling assay for firefly luciferase inhibitor/activator using purifed enzyme and Km concentrations of substrates (counterscreen for miR-21 project). AID 588342, 2011. Potency, µM (highest dose often 57.5 µM), most hits filed as inhibitors. purified FLuc, Km substrates, luminescence inhibition. 360,000 compounds, 6.9% hits. Luciferin 4-monooxygenase (Photinus pyralis), P08659; further: nearly all actives have a fitted effect of over 55% in size
# Target sequence (P08659 whole entry, looked up): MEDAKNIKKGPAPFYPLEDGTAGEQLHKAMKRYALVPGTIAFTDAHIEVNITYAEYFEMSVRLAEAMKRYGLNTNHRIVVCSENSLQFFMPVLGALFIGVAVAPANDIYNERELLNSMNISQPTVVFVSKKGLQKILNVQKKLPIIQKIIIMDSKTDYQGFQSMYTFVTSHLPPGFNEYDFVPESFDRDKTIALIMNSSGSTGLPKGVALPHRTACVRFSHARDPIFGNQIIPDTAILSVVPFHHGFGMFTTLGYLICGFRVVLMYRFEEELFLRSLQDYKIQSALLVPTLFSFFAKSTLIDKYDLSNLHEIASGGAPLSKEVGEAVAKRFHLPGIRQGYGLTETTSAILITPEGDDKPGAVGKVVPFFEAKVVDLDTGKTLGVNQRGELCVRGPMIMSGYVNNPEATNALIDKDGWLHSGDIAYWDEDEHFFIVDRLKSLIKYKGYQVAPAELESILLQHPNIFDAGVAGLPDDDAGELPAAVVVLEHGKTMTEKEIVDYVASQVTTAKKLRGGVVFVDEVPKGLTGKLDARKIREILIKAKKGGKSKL
#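 Purified P. pyralis luciferase (10nM final) with 10uM D-luciferin and 10uM ATP (Km levels) in 50mM Tris acetate pH 7.5, 10mM Mg acetate, 0.01% Tween-20, 0.05% BSA; qHTS 6-point titration, ~60 µM downward; luminescence read.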
# ELG1 DNA repair – qHTS screen for small molecules that inhibit ELG1-dependent DNA repair in human embryonic kidney (HEK293T) cells expressing luciferase-tagged ELG1; AID 504467, 2011; Potency, µM (series often up to 46.1 µM), hits mostly inhibitors; HEK293T ELG1-luciferase reporter, luminescence, 16 h; DNA damage induced by 5-fluorouridine; 330,000 compounds, 2.3% hits; further: nearly all actives have a fitted effect of over 55% in size
#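 Luminescence from the luciferase reporter, measured 30 min after ONE-Glo reagent at room temperature, was the read-out. Beforehand, 2,000 cells per well were exposed for 16 hr at 37 °C to 5-fluorouridine together with compound or vehicle.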
# SMN2 splice enh – qHTS Assay for Enhancers of SMN2 Splice Variant Expression | 210,000 compounds, 2.8% hits | Potency, µM (top dose mostly 46.1 µM), most hits filed as activators | AID 1458, 2008 | HEK293 SMN2-luciferase splicing reporter, luminescence, 30-36 h; further: nearly all actives have a fitted effect of over 55% in size
#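 HEK293 cells carry an SMN2 minigene-luciferase reporter in which exon 7 inclusion puts luciferase in frame. Cells were seeded at 2000 cells/well, attached for 10-12 hours, then exposed to compounds for 30-36 hours at 37C before ONE-Glo luminescence.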
# Rab9 prom act – qHTS Assay for Rab9 Promoter Activators. Huh7 Rab9 promoter-luciferase reporter, luminescence, 24 h. Potency, µM (doses to about 9.22 µM), actives largely listed as activators. 320,000 compounds, 2.8% hits. AID 485297, 2010; further: nearly all actives have a fitted effect of over 60% in size
#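 Promoter activation is measured as luciferase luminescence in Huh7 cells stably transfected with a Rab9 promoter–luciferase construct, following 24 h compound exposure at 37 °C and 10 min reagent incubation at ambient temperature.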
# NPC1 promoter act – qHTS Assay for NPC1 Promoter Activators; Huh7 NPC1 promoter luciferase reporter, 24 h; Potency, µM (highest dose often 9.22 µM), most hits filed as activators; AID 485313, 2010; 320,000 compounds, 2.4% hits; further: nearly all actives have a fitted effect of over 60% in size
#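 Huh7 reporter cells (NPC1 promoter driving luciferase) are dosed with compound for 24 h at 37 °C, 5% CO2; luciferase detection reagent is then added and luminescence measured after 10 min at ambient temperature.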
# A number is an active result; 0 = inactive; ? = inconclusive; - = no result given; [ ] = dose if it differs, or a comment. The call rests on the fitted dose curve; in most records, active means well fitted curve in the direction sought with a large enough effect; inconclusive means small, poorly fitted or top-dose-only effect, or another doubt; inactive means no such curve, though single readings can be large; an effect the other way counts as inactive or inconclusive.
SMILES,ELG1 genotoxic,FLuc counter,ELG1 DNA repair,SMN2 splice enh,Rab9 prom act,NPC1 promoter act
CC(C)(C)c1ccc(OCC(=O)N2CCCCCC2)c(Br)c1,?,15µM,?,13µM,?,?
O=c1c2c3c(sc2nnn1CCCCOc1ccc(Cl)cc1)CCCC3,-,0,-,0,-,-
CC(=O)c1ccc(N2CCN(C(=O)C3CCN(S(=O)(=O)c4cn(C)cn4)CC3)CC2)cc1,-,0,-,-,-,-
Cc1ccc(-n2c(C)csc2=N)cc1,5.2µM,5.4µM,?,11µM,2µM,3.2µM
Cc1c(C(=O)NCc2ccccn2)oc2ccc(S(=O)(=O)N3CCC4(CC3)OCCO4)cc12,0,0,?,0,0,0
C/C(N)=C(/C#N)C(=O)CSc1nnc(-c2ccc(OC(F)F)cc2)o1,5.8µM,2.69µM,?,11.2µM,1.26µM,1.41µM
CC(CCc1nc2ccccc2s1)(c1ccc(O)cc1)c1ccc(O)cc1,-,-,-,0[9.22 µM],-,-
O=C(CSc1nnc2ccccn12)Nc1ccc(S(=O)(=O)N2CCOCC2)cc1,0,0,0,0,0,0
O=C(NCC(c1cccnc1)N1CCN(c2ccccc2F)CC1)OCc1ccccc1 (stereo unspecified),0,0,23µM,0,0,0
CN1CCN(CCCNC(=O)Nc2ccc([N+](=O)[O-])cc2)CC1,0,0,0,-,0,0
Nc1cccc(CCc2ccncc2)c1,0,0,0,-,0,0
CC(C)(C)C1CCC(=O)N(CCSc2ccccc2)CC1 (stereo unspecified),?,7.6µM,?,-,3.2µM,2.5µM
COc1ccc(Nc2nc(N)nc(CSc3nnc(C)s3)n2)cc1,?,27µM,?,22µM,?,0
Cc1nc2ccccn2c1C(=O)N/N=C/c1ccc([N+](=O)[O-])cc1,0,0,0,-,0,0
Nc1c(C(=O)c2ccc(Br)s2)oc2ccccc12,?,7.6µM,?,?,?,?
Cc1nc(N)sc1N=Nc1ccccc1C(F)(F)F,?,12µM,?,-,2.8µM,?
CCCc1ccc(-c2csc(NC(=O)C3=COCCO3)n2)cc1,0,-,?,-,1.3µM,1.1µM
CCN(CC)S(=O)(=O)c1ccc(C(=O)Nc2ccc(C(F)(F)F)n(C)c2=O)cc1,0,0,0,-,0,0
O=C(NCCc1ccccc1)/C(=N\O)c1ccccc1,?,15.1µM,?,?,3.98µM,3.16µM
COc1ccc(NC(=O)c2cc3ccccc3oc2=O)c(OC)c1,?,?,?,-,2.82µM,2.82µM
CC(=O)N1C2(C=CC1(C)C(=O)NCc1ccc(C)o1)CCCCC2 (stereo unspecified),-,-,-,0,-,-
CN(C)S(=O)(=O)c1ccc(C(=O)Nc2ccc3c(c2)CCC3)cc1,0,19µM,?,-,?,?
COc1cccc(/C=N/NC(=O)CCn2c3ccccc3c3ccccc32)c1,0,0,0,0,0,0
COc1ccccc1C(=O)Nc1ccc(Br)cc1C,0,16.9µM,?,-,?,?
N/C(=N\OC(=O)c1ccco1)c1ccccc1,?,6.7µM,?,22µM,0,0
SMILES,ELG1 genotoxic,FLuc counter,ELG1 DNA repair,SMN2 splice enh,Rab9 prom act,NPC1 promoter act
CC1CC(=O)N(CC(=O)Nc2cccc(F)c2)c2ccccc2S1(=O)=O (stereo unspecified),0,0,?,-,0,0
O=C(Nc1ccc(Cl)c(Cl)c1)N1CCCCCC1,?,6µM,?,-,2.5µM,2.8µM
CC(c1ccc2c(c1)OCO2)n1c(=S)[nH]c2ccccc2c1=O (stereo unspecified),0,-,0,-,0,0
CC(=O)Nc1ccc(S(=O)(=O)NCCC(=O)NNC(=O)c2ccncc2)cc1,0,0,0,-,0,0
COc1cccc(Cn2c(=O)c(-c3cccc(C#N)c3)nc3cnc(Nc4ccccc4)nc32)c1,-,-,-,0,-,-
CCC(=O)N/C(=N/c1nc(C)cc(C)n1)Nc1ccc(C)cc1,0,0,?,-,0[1.84 µM],0
CSc1nnc(SC)nn1,-,-,-,0,-,-
COc1ccccc1CNC(=O)c1ccc2nc(N3CCOCC3)sc2c1,0,0,0,-,0,0
Cc1nc2cc3ccccc3cc2c(=O)[nH]1,?,13µM,?,?,?,?

# High-throughput results: PubChem, National Center for Advancing Translational Sciences (NCATS)
